From PubChem BioAssay (EPA / NIEHS) come the findings set out here.

Conditions in all cases: mRNA level, 48 h; actives raise or lower the signal
Read-out in test [1]: Paternally Expressed 10 (PEG10), PEG10 (gene 23089)
Put plainly: LTEA_HepaRG_PEG10: Life Technologies and Expression Analysis (LTEA) Assay for Paternally Expressed 10 (PEG10) using HepaRG (AID 2283520).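 As to AC50: PEG10 transcript by qRT-PCR normalised to ACTB GAPDH and POLR2A.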 The gist of the method:
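PEG10 transcript measured by Fluidigm qRT-PCR, normalized to three housekeeping genes, in HepaRG cells treated 48 h (highest 100 uM, half-log steps, 0.5% DMSO vehicle). Cells plated 48 h before switching to serum-free induction medium.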

Read-out in test [2]: Nuclear factor NF-kappa-B p105 subunit (Homo sapiens) (UniProt P19838)
Briefly: LTEA_HepaRG_NFKB1: Life Technologies and Expression Analysis (LTEA) Assay for Nuclear Factor Kappa B Subunit 1 (NFKB1) using HepaRG (AID 2283521). A digest of the protocol: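 Differentiated human HepaRG cells were exposed for 48 h in serum-free induction medium to eight concentrations (top 100 uM, half-log steps, 0.5% DMSO), in duplicate. NFKB1 mRNA was measured by TaqMan qRT-PCR, normalized to ACTB/GAPDH/POLR2A, and fitted bidirectionally against DMSO.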

Read-out in test [3]: Protein phosphatase 2A (PPP2R4), PTPA (gene 5524)
Briefly: LTEA_HepaRG_PPP2R4: Life Technologies and Expression Analysis (LTEA) Assay for Protein phosphatase 2A (PPP2R4) using HepaRG (AID 2283522). A digest of the protocol:
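Expression was quantified by Fluidigm qRT-PCR normalised to three housekeeping genes after 48 h treatment. Human HepaRG cells received an 8-point series from 100 µM downward by half-logs, in duplicate with 0.5% DMSO vehicle and 1 mM phenobarbital as induction control.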

Read-out in test [4]: Phosphatase and tensin (PTEN), PTEN (gene 5728)
Briefly: LTEA_HepaRG_PTEN: Life Technologies and Expression Analysis (LTEA) Assay for Phosphatase and tensin (PTEN) using HepaRG (AID 2283523). A digest of the protocol: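 Read-out: TaqMan qRT-PCR of PTEN transcript, normalized to three housekeeping genes, fitted in both directions against 0.5% DMSO. Differentiated human HepaRG cultures received chemicals for 48 h, eight-point half-log series topping at 100 uM.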

Read-out in test [5]: solute carrier (SLC22A1), SLC22A1 (gene 6580)
Put plainly: LTEA_HepaRG_SLC22A1: Life Technologies and Expression Analysis (LTEA) Assay for solute carrier (SLC22A1) using HepaRG (AID 2283524). A digest of the protocol:
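Transcript level of SLC22A1 quantified by qRT-PCR (normalized to three housekeeping genes) after 48 h chemical exposure of HepaRG cells, eight concentrations up to 100 µM, half-log steps, 0.5% DMSO vehicle. Gain or loss relative to DMSO fitted bidirectionally.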

Read-out in test [6]: NAD(P)H dehydrogenase [quinone] 1 (NQO1), NQO1 (gene 1728)
Briefly: LTEA_HepaRG_NQO1: Life Technologies and Expression Analysis (LTEA) Assay for NAD(P)H dehydrogenase [quinone] 1 (NQO1) using HepaRG (AID 2283526). A digest of the protocol:
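NQO1 transcript induction or loss measured by TaqMan qRT-PCR, referenced to three housekeeping genes and fitted bidirectionally against 0.5% DMSO. HepaRG cultures exposed 48 h, duplicate, eight-point half-log series, top 100 uM.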

Read-out in test [7]: Nuclear factor erythroid 2-related factor 2 (Homo sapiens) (UniProt Q16236)
Briefly: LTEA_HepaRG_NFE2L2: Life Technologies and Expression Analysis (LTEA) Assay for Nuclear factor erythroid 2-related factor 2 (NFE2L2) Transcription Factor using HepaRG (AID 2283527).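 As to outcome: TaqMan qRT-PCR transcript level normalised to ACTB GAPDH and POLR2A housekeeping genes.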 The gist of the method: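 NFE2L2 transcript level was read by qRT-PCR (housekeeping ACTB/GAPDH/POLR2A normalisation) after 48 h chemical treatment of HepaRG in serum-free induction medium. Duplicate 8-point half-log curves, top 100 uM, 0.5% DMSO vehicle; up- or down-regulation fitted against vehicle.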

Read-out in test [8]: Signal transducer and activator of transcription 3 (Homo sapiens) (UniProt P40763)
Briefly: LTEA_HepaRG_STAT3: Life Technologies and Expression Analysis (LTEA) Assay for Signal transducer and activator of transcription (STAT3) using HepaRG (AID 2283529). The gist of the method: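 STAT3 transcript quantified by qRT-PCR against three housekeeping genes (ACTB, GAPDH, POLR2A), fitted both directions relative to DMSO. HepaRG cultures exposed 48 h to eight half-log concentrations, top 100 uM, 0.5% DMSO, serum-free induction medium.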

Read-out in test [9]: solute carrier (SLCO1B1), SLCO1B1 (gene 10599)
Briefly: LTEA_HepaRG_SLCO1B1: Life Technologies and Expression Analysis (LTEA) Assay for solute carrier (SLCO1B1) using HepaRG (AID 2283530). The gist of the method:
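Human HepaRG cultures treated for 48 h with an eight-concentration half-log series topping at 100 uM; SLCO1B1 measured by qRT-PCR and fitted bidirectionally relative to DMSO.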

Read-out in test [10]: sulfotransferase 2A1 (SULT2A1), SULT2A1 (gene 6822)
Briefly: LTEA_HepaRG_SULT2A1: Life Technologies and Expression Analysis (LTEA) Assay for sulfotransferase 2A1 (SULT2A1) using HepaRG (AID 2283531). The gist of the method:
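Gene-expression endpoint in a human liver cell line: SULT2A1 mRNA change after 48 h chemical treatment, curves fitted in both directions relative to 0.5% DMSO vehicle. Concentrations spanned eight half-log steps from 100 uM.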

Read-out in test [11]: Transforming Growth Factor (TGFA), TGFA (gene 7039)
Put plainly: LTEA_HepaRG_TGFA: Life Technologies and Expression Analysis (LTEA) Assay for Transforming Growth Factor (TGFA) using HepaRG (AID 2283532). The gist of the method:
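TGFA transcript quantified by qRT-PCR (Fluidigm arrays) against three housekeeping genes, after 48 hours chemical treatment of HepaRG cells. Top concentration 100 uM with half-log dilutions, 8 points, duplicates, 0.5% DMSO.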

Read-out in test [12]: Transforming Growth Factor (TGFB1), TGFB1 (gene 7040)
Put plainly: LTEA_HepaRG_TGFB1: Life Technologies and Expression Analysis (LTEA) Assay for Transforming Growth Factor (TGFB1) Transporter using HepaRG (AID 2283533). The gist of the method:
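Eight-point concentration-response (max 100 uM, half-log) in HepaRG under serum-free induction conditions, 48 h. TGFB1 mRNA by qRT-PCR, housekeeping-normalized.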

Read-out in the next test: TIMP1, TIMP1 (gene 7076)
Put plainly: LTEA_HepaRG_TIMP1: Life Technologies and Expression Analysis (LTEA) Assay for TIMP1 using HepaRG (AID 2283534). A digest of the protocol:
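TIMP1 induction or repression in HepaRG cells after 48 h chemical exposure (eight concentrations, highest 100 uM), assessed by normalized qRT-PCR with bidirectional fitting to DMSO controls.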

Read-out in test [13]: Tumor necrosis factor receptor 1 (TNFRSF1A), TNFRSF1A (gene 7132)
Put plainly: LTEA_HepaRG_TNFRSF1A: Life Technologies and Expression Analysis (LTEA) Assay for Tumor necrosis factor receptor 1 (TNFRSF1A) using HepaRG (AID 2283535). A digest of the protocol: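 Assay uses 48 h chemical treatment of differentiated HepaRG monolayers, tested in duplicate at eight concentrations from 100 uM downward in 0.5% DMSO. mRNA is normalized to ACTB, GAPDH and POLR2A, with induction or suppression fitted relative to vehicle.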

Read-out in test [14]: Thyroid Hormone Responsive (THRSP), THRSP (gene 7069)
Put plainly: LTEA_HepaRG_THRSP: Life Technologies and Expression Analysis (LTEA) Assay for Thyroid Hormone Responsive (THRSP) using HepaRG (AID 2283536). A digest of the protocol:
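THRSP transcript quantified by Fluidigm qRT-PCR against three housekeeping genes after 48 h chemical exposure of HepaRG cells in serum-free induction medium; eight-point half-log series, top 100 uM, 0.5% DMSO vehicle, duplicate wells.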

Read-out in test [15]: Cellular tumor antigen p53 (Homo sapiens) (UniProt P04637)
Briefly: LTEA_HepaRG_TP53: Life Technologies and Expression Analysis (LTEA) Assay for Tumor Protein P53 (TP53) using HepaRG (AID 2283537). A digest of the protocol:
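HepaRG, 48 h exposure, top 100 uM, half-log 8-point, 0.5% DMSO vehicle, duplicates. Read: TP53 mRNA by TaqMan qRT-PCR, normalised to ACTB/GAPDH/POLR2A; bidirectional fit vs DMSO.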

Read-out in test [16]: UDP glucuronosyltransferase (UGT1A1), UGT1A1 (gene 54658)
Briefly: LTEA_HepaRG_UGT1A1: Life Technologies and Expression Analysis (LTEA) Assay for UDP glucuronosyltransferase (UGT1A1) using HepaRG (AID 2283538). The gist of the method: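 UGT1A1 transcript level, measured by qRT-PCR with three housekeeping genes for normalization, after 48 h treatment of human HepaRG cells (0.5% DMSO, duplicates, up to 100 uM, half-log steps, 8 points). Curves fit both directions against DMSO baseline.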

Read-out in test [17]: matrix metalloproteinase-3 (MMP3), MMP3 (gene 4314)
Briefly: LTEA_HepaRG_MMP3: Life Technologies and Expression Analysis (LTEA) Assay for matrix metalloproteinase-3 (MMP3) using HepaRG (AID 2283519). The gist of the method: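 Fluidigm-based TaqMan qRT-PCR, normalized to ACTB, GAPDH and POLR2A and fitted bidirectionally versus 0.5% DMSO, measured transcript levels. Treatment: duplicate 48 h exposures of HepaRG cells, ~100,000/well, to eight half-log concentrations topping at 100 uM.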

Read-out in test [18]: Pyruvate Dehydrogenase Kinase 4 (PDK4), PDK4 (gene 5166)
Put plainly: LTEA_HepaRG_PDK4: Life Technologies and Expression Analysis (LTEA) Assay for Pyruvate Dehydrogenase Kinase 4 (PDK4) using HepaRG (AID 2283525). A digest of the protocol:
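Readout is qRT-PCR of PDK4 transcript, normalized to three housekeeping genes, with bidirectional fitting against 0.5% DMSO vehicle. Differentiated HepaRG cells were treated 48 h in serum-free induction medium, duplicate wells, eight-point half-log series topping at 100 uM.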

Read-out in test [19]: succinate dehydrogenase complex iron sulfur subunit B (SDHB), SDHB (gene 6390)
Briefly: LTEA_HepaRG_SDHB: Life Technologies and Expression Analysis (LTEA) Assay for succinate dehydrogenase complex iron sulfur subunit B (SDHB) using HepaRG (AID 2283528). The gist of the method: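 HepaRG, 48 h exposure, 8-pt half-log series from 100 uM in 0.5% DMSO, duplicates. Readout: SDHB mRNA by Fluidigm qRT-PCR vs housekeeping genes; bidirectional fit relative to DMSO.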

The source made the active and inactive calls. The calls were made as follows: active = hit-call score of the fitted dose curve at least 0.9, where 1 is the maximum; inactive = score below 0.9.

Sequence of Cellular tumor antigen p53 (Homo sapiens) (P04637 whole entry, looked up): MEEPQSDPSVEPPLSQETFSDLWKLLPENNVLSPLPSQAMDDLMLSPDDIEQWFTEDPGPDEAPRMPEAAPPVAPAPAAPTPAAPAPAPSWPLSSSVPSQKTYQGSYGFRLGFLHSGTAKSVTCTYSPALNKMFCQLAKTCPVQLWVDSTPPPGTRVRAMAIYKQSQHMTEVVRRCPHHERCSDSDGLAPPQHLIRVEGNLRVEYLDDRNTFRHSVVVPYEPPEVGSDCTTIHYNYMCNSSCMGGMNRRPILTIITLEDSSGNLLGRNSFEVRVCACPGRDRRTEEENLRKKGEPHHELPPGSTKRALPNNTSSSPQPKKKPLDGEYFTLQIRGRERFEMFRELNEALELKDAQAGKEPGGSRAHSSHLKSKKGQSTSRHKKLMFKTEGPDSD
Sequence of Signal transducer and activator of transcription 3 (Homo sapiens) (P40763 whole entry, looked up): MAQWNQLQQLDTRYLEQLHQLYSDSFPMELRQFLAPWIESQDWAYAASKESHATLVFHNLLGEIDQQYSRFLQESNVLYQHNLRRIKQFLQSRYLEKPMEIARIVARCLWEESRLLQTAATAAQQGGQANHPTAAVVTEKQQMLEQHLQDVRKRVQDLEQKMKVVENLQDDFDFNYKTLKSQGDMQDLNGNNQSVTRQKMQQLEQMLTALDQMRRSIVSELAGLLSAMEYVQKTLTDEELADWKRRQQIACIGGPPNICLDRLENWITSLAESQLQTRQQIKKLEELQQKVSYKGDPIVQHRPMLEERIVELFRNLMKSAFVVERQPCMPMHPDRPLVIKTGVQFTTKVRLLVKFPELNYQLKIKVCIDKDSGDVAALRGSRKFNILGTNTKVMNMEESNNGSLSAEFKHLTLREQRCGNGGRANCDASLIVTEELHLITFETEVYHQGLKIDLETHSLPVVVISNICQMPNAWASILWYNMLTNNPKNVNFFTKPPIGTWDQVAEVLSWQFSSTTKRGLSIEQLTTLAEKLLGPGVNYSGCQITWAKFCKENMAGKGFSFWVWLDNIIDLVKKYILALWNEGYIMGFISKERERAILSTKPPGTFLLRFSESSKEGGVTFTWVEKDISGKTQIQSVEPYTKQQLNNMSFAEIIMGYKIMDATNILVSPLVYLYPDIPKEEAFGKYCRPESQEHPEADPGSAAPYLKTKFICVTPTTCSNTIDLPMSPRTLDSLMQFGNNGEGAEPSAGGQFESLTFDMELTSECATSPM
Sequence of Nuclear factor erythroid 2-related factor 2 (Homo sapiens) (Q16236 whole entry, looked up): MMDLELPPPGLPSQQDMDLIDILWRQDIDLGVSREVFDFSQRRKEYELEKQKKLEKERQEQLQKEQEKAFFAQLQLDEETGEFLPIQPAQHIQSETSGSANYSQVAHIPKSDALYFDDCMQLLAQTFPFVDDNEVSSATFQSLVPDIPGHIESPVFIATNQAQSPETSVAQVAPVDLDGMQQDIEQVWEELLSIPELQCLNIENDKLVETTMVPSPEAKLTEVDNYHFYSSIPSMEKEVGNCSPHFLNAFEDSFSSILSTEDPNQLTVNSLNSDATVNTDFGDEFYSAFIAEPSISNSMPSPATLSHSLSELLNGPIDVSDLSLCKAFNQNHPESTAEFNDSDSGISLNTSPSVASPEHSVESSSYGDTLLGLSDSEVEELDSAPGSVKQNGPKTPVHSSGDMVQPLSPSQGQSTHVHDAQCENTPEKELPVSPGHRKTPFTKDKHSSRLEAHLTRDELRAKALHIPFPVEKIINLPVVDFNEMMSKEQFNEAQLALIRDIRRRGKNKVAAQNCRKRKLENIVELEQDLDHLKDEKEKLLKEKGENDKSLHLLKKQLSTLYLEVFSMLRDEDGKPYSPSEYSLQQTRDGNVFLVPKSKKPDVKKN
Sequence of Nuclear factor NF-kappa-B p105 subunit (Homo sapiens) (P19838 whole entry, looked up): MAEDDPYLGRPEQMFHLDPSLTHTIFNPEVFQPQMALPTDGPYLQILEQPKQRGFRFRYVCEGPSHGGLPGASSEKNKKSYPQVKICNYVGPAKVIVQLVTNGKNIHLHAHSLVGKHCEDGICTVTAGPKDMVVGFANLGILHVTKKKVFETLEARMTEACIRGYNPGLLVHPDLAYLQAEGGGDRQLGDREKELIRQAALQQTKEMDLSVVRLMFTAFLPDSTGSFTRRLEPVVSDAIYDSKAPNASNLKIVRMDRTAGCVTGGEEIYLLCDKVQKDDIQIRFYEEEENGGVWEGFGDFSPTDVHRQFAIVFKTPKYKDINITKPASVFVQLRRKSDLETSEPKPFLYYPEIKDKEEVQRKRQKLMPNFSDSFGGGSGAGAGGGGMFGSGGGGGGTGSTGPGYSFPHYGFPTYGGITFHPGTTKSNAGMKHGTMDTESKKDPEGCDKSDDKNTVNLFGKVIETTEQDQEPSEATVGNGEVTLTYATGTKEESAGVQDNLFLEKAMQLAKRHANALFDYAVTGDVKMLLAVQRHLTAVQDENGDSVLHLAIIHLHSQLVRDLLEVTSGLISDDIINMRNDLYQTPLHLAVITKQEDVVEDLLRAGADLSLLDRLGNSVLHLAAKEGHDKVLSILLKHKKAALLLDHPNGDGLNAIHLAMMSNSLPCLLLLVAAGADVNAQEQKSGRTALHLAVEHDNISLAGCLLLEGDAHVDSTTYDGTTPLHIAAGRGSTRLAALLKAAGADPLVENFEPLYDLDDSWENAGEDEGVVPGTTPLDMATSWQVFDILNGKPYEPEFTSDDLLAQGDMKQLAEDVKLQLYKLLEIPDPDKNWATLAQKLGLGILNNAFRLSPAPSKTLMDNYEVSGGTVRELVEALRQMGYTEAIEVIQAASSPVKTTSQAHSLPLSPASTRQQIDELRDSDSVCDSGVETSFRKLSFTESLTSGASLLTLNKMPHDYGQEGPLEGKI

Regarding `CCc1c(C(=O)NN2CCCCC2)nn(-c2ccc(Cl)cc2Cl)c1-c1ccc(Br)cc1`, the AC50 in test [1] is 29.3 µM (active); in [2], 74.8 µM (active); in test [5], 40.4 µM (active); in test [6] it was 80.1 µM (active); in test [7], 72.4 µM (active); in test [9], 36.9 µM (active). Moreover, the AC50 is 37.4 µM (active) in [10]; 55.3 µM (active) in test [11]; 13.2 µM (active) in test [12]; 86.5 µM (active) in the test with TIMP1, TIMP1 (gene 7076); 29.8 µM (active) in test [15]; 58.1 µM (active) in [16]. Further, the result in test [3], in test [4], in test [8], in test [13] and in test [14] was inactive.

Consider `CC=Cc1ccc(O)c(OC)c1`, for which the compound was classed as inactive in test [17], in [1], in [3], in test [4], in [5] and in test [18]. For the same compound, the compound was classed as inactive in test [6], in test [7], in test [19], in test [8], in test [9] and in test [10]. Besides, the outcome was “inactive” in test [11]; “inactive” in test [12]; “inactive” with TIMP1, TIMP1 (gene 7076); “inactive” in test [13]; “inactive” in [15]; “inactive” in test [16].

`Cc1cc(NC(=O)C(=O)O)cc(C)c1Oc1ccc(O)c2c1CCC2`: the compound was classed as inactive in test [17], in [1], in [3], in [4], in [6] and in [7]. Besides, the outcome in [19] is “inactive”; in test [8], “inactive”; in test [11], “inactive”; in test [12] it was “inactive”; in the test with TIMP1, TIMP1 (gene 7076), “inactive”; in [13], “inactive”. For the same compound, the outcome in test [14] and in test [15] was inactive. The AC50 was 9.92 µM (active) in test [5], 0.00353 µM (active) in test [18], 50 µM (active) in test [9] and 0.526 µM (active) in test [10].

Turning to `COCCOC[C@H](CC1(C(=O)NC2CCC(C(=O)O)CC2)CCCC1)C(=O)Oc1ccc2c(c1)CCC2` (stereo partly drawn), the result in [17], in [1], in [4], in test [5], in [6] and in test [7] was inactive. Besides, the outcome was “inactive” in test [19]; “inactive” in test [9]; “inactive” in [10]; “inactive” in test [11]; “inactive” in test [12]; “inactive” with TIMP1, TIMP1 (gene 7076). The result in [13], in test [14] and in [15] was inactive.

As a reminder, the AC50 is the concentration at which the activity in the assay is half-maximal.
